Reference: PubChem BioAssay AID463082 (The Scripps Research Institute Molecular Screening Center, 2010)
Hit rate of the full screen: of about 330,000 compounds, about 4,900 (1.5%) were called active. Only a selection was taken, and actives are over-represented in it overall. A number with no mark means an inactive call.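 Rule for the calls: active = inhibition above the mean inhibition across the screen plus 3 SD (cut at about 25% in these data); inactive = the rest.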

These compounds were tested against Platelet-activating factor acetylhydrolase (Homo sapiens) (UniProt Q13093) (assay: pPAFAH enzyme inhibitors, primary screen, biochemical, fluorescence polarization, human (AID 463082;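 note: inhibitors block binding of the rhodamine activity-based probe so polarization drops; 0% = enzyme with DMSO and 100% = wells lacking pPAFAH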)). Details: recombinant pPAFAH, FP-rhodamine probe fluorescence polarization; at 3.39 µM; hits give high values.
Sequence of Platelet-activating factor acetylhydrolase (Homo sapiens) (Q13093 whole entry, looked up): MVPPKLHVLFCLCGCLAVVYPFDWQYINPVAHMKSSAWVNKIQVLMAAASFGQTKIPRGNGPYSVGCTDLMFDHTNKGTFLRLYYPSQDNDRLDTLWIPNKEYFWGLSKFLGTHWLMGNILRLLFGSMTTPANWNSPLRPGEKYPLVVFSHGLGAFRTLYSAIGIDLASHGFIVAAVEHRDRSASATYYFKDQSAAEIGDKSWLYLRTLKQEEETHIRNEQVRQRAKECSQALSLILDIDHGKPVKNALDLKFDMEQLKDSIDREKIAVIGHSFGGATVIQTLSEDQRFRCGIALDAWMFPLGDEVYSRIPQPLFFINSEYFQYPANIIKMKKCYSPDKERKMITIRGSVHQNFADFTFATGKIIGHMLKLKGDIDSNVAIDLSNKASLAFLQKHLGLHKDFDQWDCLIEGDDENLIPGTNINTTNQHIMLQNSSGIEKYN

SMILES | inhibition
CCOC(=O)c1c(C)oc2cc(Br)c(OCC(N)=O)cc12 | -0.28%
NC(=O)NC(=O)CSc1nc2cc([N+](=O)[O-])ccc2n1-c1cccc(C(F)(F)F)c1 | 18.1%
Cc1ccc(-n2c(C)cc(/C=N/Nc3ccc([N+](=O)[O-])cn3)c2C)c(C)c1 | 8.84%
COc1ccc(-n2nnnc2-c2nc3ccccc3s2)cc1 | -4.42%
C/C=C/C(=O)OCc1csc(CC(=O)Nc2ccccc2C)n1 | -0.07%
CCc1ccc(C(CNc2nc(C(F)(F)F)nc3ccccc23)N(C)C)cc1 (stereo not drawn) | -1.56%
CCOc1ccc(S(=O)(=O)NCCC(=O)NCC2CCCO2)cc1 (stereo not drawn) | -0.87%
COc1cccc(/C=N/NC(=O)c2[nH]nc3c2CCc2ccccc2-3)c1O | 43.7% (active)
CC1CCCCC1NC(=O)COC(=O)Cc1ccc(Br)cc1 (stereo not drawn) | 23.6%
Cc1cccc(-c2nc(Nc3ccc(O)cc3)c3ccccc3n2)c1 | 26.7% (active)
CC1(C)CC(=O)C/C(=N\NC(=O)c2cccs2)C1 | 1.45%
O=C(Nc1ccc(-c2csc(Nc3cccc(C(F)(F)F)c3)n2)cc1)c1cccc(C(F)(F)F)c1 | 28.4% (active)
Cc1cc(=O)n2nc(N3CCCC(C(=O)NCc4cccc(Cl)c4)C3)sc2n1 (stereo not drawn) | 1.7%
CCc1nnc(SCc2cccc(F)c2)nc1CC | 7.48%
O=C(CCc1nnc2ccc(NCc3ccco3)nn12)Nc1cc(F)ccc1F | 32.9% (active)
Cn1nccc1NC(=O)Nc1ccc(OC(F)(F)F)cc1 | -4.08%
CCS(=O)(=O)c1ccc(-c2cccc(NC(=O)c3ccc(Br)o3)c2)nn1 | -0.56%
CC(=O)N1CCN(c2ccc(NCc3ccc(C(C)C)cc3)cc2)CC1 | 30.8% (active)
CC(=O)Nc1ccc(S(=O)(=O)Nc2ccc(-c3ccc4nnc(C)n4n3)cc2)cc1 | 3.56%
OCCC1CN(Cc2cccc(O)c2)CCN1CCc1ccccc1 (stereo not drawn) | -5.11%
CCCCOc1ccc(N(CC(=O)NC(C)C)C(=O)CCC(=O)Nc2ccccn2)cc1 | 28.3% (active)
CCc1cccc(C)c1NC(=O)COC(=O)CNC(=O)c1cccs1 | -1.56%
O=C(C1CC(=O)N(c2ccc(Br)cc2)C1)N1CCCC1 (stereo not drawn) | 2.26%
C=C1c2cccc(OC)c2O[C@H](C(=O)OCC)[C@@H]1CCCCCC | 9.96%

SMILES | inhibition
NC(=O)c1c(NC(=O)CSc2nnc(-c3ccco3)n2N)sc2c1CCCC2 | 24.9% (active)
CN1C(=O)/C(=C/c2ccco2)SC1=Nc1cccc(C(=O)O)c1 | 25.1% (active)
Cc1ccc(C(=O)N/C(=C\c2ccco2)C(=O)NC2CCS(=O)(=O)C2)cc1 (stereo not drawn) | -1.45%
COc1ccc(-n2cnnc2SCC(=O)Nc2cccc(S(N)(=O)=O)c2)cc1 | 3.84%
COCCNC(=O)/C(C#N)=C/c1cccc(OCc2ccccc2)c1 | 2.65%
CCOC(=O)c1ccc2c(c1)nc(SCC(=O)NC(C)C)n2CC | 3.79%
CC(C)NC(=O)C(=O)NCCN1CCN(S(=O)(=O)c2ccc(Cl)cc2)CC1 | 2.1%
CSc1ccc(CNC(=O)c2ccc(NC(=O)C3=CSCCO3)cc2)cc1 | -5.55%
Cc1ccc(/C=N/NC(=S)Nc2cccc(S(=O)(=O)N(C)C)c2)o1 | 6.2%
COc1cccc(CNC(C)C(=O)Nc2ccc(S(=O)(=O)N3CCCC3)cc2)c1 (stereo not drawn) | -5.3%
O=C(Nc1ccc(F)cc1)N1CCCC(c2nc3c(nnn3Cc3ccccc3Cl)c(=O)[nH]2)C1 (stereo not drawn) | 1.47%
O=C(Cc1ccc(Br)cc1)NCCc1ccccc1 | -2.54%
Cc1cc(O)c(C(=O)/C=C/c2c(F)c(F)c(F)c(F)c2F)c(=O)o1 | 27.7% (active)
CC(=O)N1CCN(C(=O)c2cccc(S(=O)(=O)Nc3ccc(C)cc3)c2)CC1 | 19.9%
COC(=O)[C@@]12CCCN1[C@H](c1ccc(-c3ccc(F)cc3)c(OC)c1)[C@H]1C(=O)N(C)C(=O)[C@H]12 | -3.21%
C=C(C)COc1ccc(-c2n[nH]c(C)c2-c2ccccc2)c(O)c1 | 13.4%
CCc1cccc(C)c1NS(=O)(=O)c1c(C)nc2sccn2c1=O | 1.67%
CCN(CC)S(=O)(=O)c1ccc(N2CCN(C)CC2)c(NC(=O)Nc2ccccc2F)c1 | 33.1% (active)
Cc1ccc(CNC(=O)CSc2nnc3c(n2)[nH]c2ccc(F)cc23)cc1 | 3.4%
CCOC(=O)c1nc(Nc2ccc(C(=O)OC)cc2)c2ccccc2n1 | -0.04%
O=C(NCCN1CCOCC1)c1cccc(S(=O)(=O)Nc2ccc(F)cc2)c1 | 22.9%
Cc1cc(=O)oc2c1ccc1ccccc12 | 1.01%
C=CC[C@@H](CC(=O)N[C@@H](CO)Cc1ccccc1)C(=O)NCCOC(=O)[C@@H](CC=C)CC(=O)OC(C)(C)C | 1.4%
O=c1cc(CN2CCN(S(=O)(=O)/C=C/c3ccccc3)CC2)c2ccc(O)cc2o1 | 2.78%

SMILES | inhibition
O=C(COC(=O)c1ccc(Oc2ccccc2)cc1)Nc1nnc(-c2ccccc2)o1 | 25% (active)
Cc1ccc(S(=O)(=O)NCc2csc(C)n2)c(C)c1 | 57.6% (active)
CC(C)NS(=O)(=O)c1ccc(OCC(=O)NC2CCCCCC2)cc1 | 6.56%
COc1ccc(/C=C2\SC(=S)N(CCC(=O)Nc3cccc(C(=O)O)c3)C2=O)cc1OC | -14.2%
CC(C)C(O)C1CCN(Cc2nc(Cc3ccccc3Cl)no2)CC1 (stereo not drawn) | 1.22%
Cc1ccc(Nc2nc(CSc3nnnn3-c3ccccc3)cc(=O)[nH]2)cc1 | 27.2% (active)
Oc1c(Br)cc(/C=N/NC(=S)NCC2CCCO2)cc1Br (stereo not drawn) | 35.5% (active)
N#CC1=C(N)C(C#N)(C#N)[C@H](c2ccsc2)[C@H]2COCC=C12 | 3.03%
Cn1nc([N+](=O)[O-])nc1Sc1ccc(C(C)(C)C)cc1 | 8.17%
Cc1cc(C)c(C(=O)CSc2nc(C)cc(=O)[nH]2)c(C)c1 | 8.8%
CCCCNS(=O)(=O)c1ccc2nc(SCC(=O)Nc3cc(C)cc(C)c3)[nH]c2c1 | -1.99%
Cc1ccc(/C=C2\SC(=S)N(CCC(=O)Nc3ccc(O)cc3)C2=O)cc1 | 4.61%
Cc1ccn2c(=O)nc(SCC(=O)NCc3ccc(F)cc3)nc2c1 | 26.8% (active)
CCOC(=O)c1c(C)oc2cc(Sc3ccccc3)c(O)c(O)c12 | 27.6% (active)
CCOc1ccc(S(=O)(=O)Nc2ccc(C(=O)NCCCN3CCCC3=O)cc2)cc1 | -4.42%
NCCN1CCN2C(=O)CN(C(=O)c3ccccc3)CC12 (stereo not drawn) | 0.84%
Nc1nonc1-n1nnc(C(=O)N/N=C/c2ccc(Cl)cc2)c1-c1ccc2c(c1)OCO2 | 3.64%
CN=C1S/C(=C\c2c(OC)cc(OC)cc2OC)C(=O)N1C | -0.42%
CN1CCN(c2ccc(S(=O)(=O)N3CCCCC3)cc2NC(=O)Cc2ccccc2F)CC1 | -3.62%
C=CCOc1ccc(/C=C2\SC(=S)N(CCC(=O)O)C2=O)cc1 | 10.2%
Cc1sc2nc(CSCC(=O)NC3CCCCC3)[nH]c(=O)c2c1C | 9.75%
CC(NS(=O)(=O)c1ccc(Br)cc1)C(=O)NCC1CCCO1 (stereo not drawn) | 1.93%
NNC(=O)c1oc2nc(-c3ccccc3)cc(-c3ccco3)c2c1N | 37.4% (active)
CN(C)c1nccc(NCc2ccccc2)c1C#N | 5.61%

SMILES | inhibition
CC(C)Oc1ccccc1C(=O)NC(CO)C(=O)O (stereo not drawn) | 2.51%
COc1cc(CNC2CCCC2)c(Br)cc1OCc1ccccc1 | 1.42%
COc1ccc(/C=N/NC(=O)c2ccc3c(c2)OCCO3)c(OC)c1 | 11.5%
CCN(Cc1ccccc1)C(=O)Cc1ccc(OC)c(S(=O)(=O)N2CCOCC2)c1 | -1.51%
COc1ccc2c(-c3ccccc3)cc(SCC(=O)N(C)C3CCS(=O)(=O)C3)nc2c1 (stereo not drawn) | 34% (active)
Cc1cc(C)cc(OCC(=O)OCC(=O)NC2CCCC2)c1 | 21.4%
O=C(COc1ccc(S(=O)(=O)NCCc2ccccc2)cc1)N1CCCC1 | 26.8% (active)
Cc1nn(C(C)C(=O)N2CCOCC2)c(=O)c2nn(-c3ccccc3)c(C)c12 (stereo not drawn) | -0.47%
COc1cc(-c2noc(C3CCCN(S(=O)(=O)c4cccc(Cl)c4)C3)n2)cc(OC)c1OC (stereo not drawn) | 1.19%
Cc1ccc(C2SCC(=O)N2c2ccccc2)cc1 (stereo not drawn) | 2.44%
CC(=O)c1ccc(S(=O)(=O)NCCC(=O)N2CCN(c3ccccn3)CC2)cc1 | -1.99%
COc1ccc(CNC(=O)/C(C#N)=C/c2cccc(OC)c2OC)cc1 | -1.57%
CCN1CCN(C(=O)CCN2C(=O)c3ccccc3C2=O)CC1 | -1.23%
Cc1ccsc1C(=O)OCC(=O)Nc1cccc(F)c1 | 31.5% (active)
COc1cc(OC)c(/C=N/NC(=O)c2ccc([N+](=O)[O-])cc2)cc1Br | 2.36%
O=C(CNC(=O)c1ccccc1Br)NCCSc1ccc(Br)cc1 | 6.87%
Cc1ccc(-c2noc(CSc3nnc(-c4ccccc4)n3C)n2)cc1 | 2.63%
CC(=O)c1ccc(-c2ccc(Cn3c(C)nc4cc(N)c(C)nc43)cc2)cc1 | 3.76%
CCCc1cc(=O)[nH]c(SCC(=O)N2C(C)CCCC2C)n1 (stereo not drawn) | 8.03%
Cn1c(=O)c(C(=O)Nc2ncccn2)c(O)c2ccccc21 | 1.18%
COc1ccc(CN2C3CCCC2CC(NC(=O)c2cccc(F)c2)C3)cc1 (stereo not drawn) | 0.56%
